# High-throughput results as filed in PubChem.
# Rows were chosen to be rich in hits. Some 3.9% of all compounds tested hit in one or more screens of this group.
# HSF-1 act: HSF-1 activators, primary screen, NIH3T3-HGL cells, MG132 stress, luminescence, single point; 300,000 tested, 1.7% active; activation, % at 9 µM; AID 504408, 2011; NIH3T3-HGL HSF-1 luciferase reporter, 8 h; 100% = twice DMSO control signal;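 active = mean replicate activation of at least 50% with a set share of replicates each reaching 50%; inconclusive = only one of those two conditions met; inactive = mean below 50% and too few replicates reaching it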;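 also: 0% = median of the neutral control wells and 100% = twice that signal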
# esBAF inh: Bmi1 luciferase reporter increase in mESCs, primary screen, esBAF inhibitor project, mouse ES cells, Bmi1 luciferase knock-in, single point. 24 h; 100% = twice the neutral-well signal. reporter increase, % at 12.5 µM. 350,000 tested, 2% active. AID 602393, 2012; in the data active = activation above about 40%; inconclusive = no clear call, values can overlap the other calls;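 also: 0% = median of the plate's neutral control wells and 100% = double that signal; a rise in the Bmi1 reporter signal indicates esBAF inhibition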
# MITF TRPM1 HTS: activators of MITF-driven TRPM1 promoter reporter, primary screen, cell-based, SK-MEL-5, luciferase, single point | SK-MEL-5 TRPM1-promoter luciferase, 24 h; % of positive control, neutral wells = 0 | activation, % at 12.5 µM | 300,000 tested, 0.75% active;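 active = mean activation of at least 80% with every replicate also reaching 80%; inconclusive = mean reaches 80% but some replicate falls short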;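 also: 0% = neutral control wells and 100% = parthenolide positive control wells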
# HSF1 inhib: HSF1 inhibitors in luciferase reporter cells, primary screen, cell-based, NIH3T3, luminescence; activity change, negative = inhibition, % at 7.5 µM (by protocol); AID 2098, 2009; 300,000 tested, 0.77% active; NIH3T3-HGL HSE-luciferase, MG132-induced, luminescence 8 h; active compounds read low;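 active = more than half of replicate wells show activity change below -50%, luminescence cut by over half; inconclusive = some wells, but at most half, below -50%; inactive = no replicate well below -50%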;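 also: luciferase reports HSF-1 transcriptional activity via heat shock element; 0% = median of DMSO wells and -100% = zero luminescence signal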
# Wnt bcat act: Wnt/beta-catenin pathway activators, primary screen, cell-based, plate reader, single point; activation, % at 9.35 µM; 300,000 tested, 1.2% active; Wnt/beta-catenin reporter cell assay, activator; AID 743398, 2014; in the data active = activation above about 30%, passing the limit was not always enough; inconclusive = no clear call, values can overlap the other calls;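 also: 0% = neutral control wells and 100% = positive control wells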
# * hit, by the source's call; u = inconclusive; x = no result given.
SMILES,HSF-1 act,esBAF inh,MITF TRPM1 HTS,HSF1 inhib,Wnt bcat act
CCOc1c(C)cc(S(=O)(=O)NCc2cccnc2)c(C)c1C,-66,-8,-10,-56*,1
COc1ccc(C(=O)/C=C/c2ccccc2)c(OC)c1,62*,86*,38,34,1
C[C@H]1CN([C@@H](C)CO)C(=O)c2cc(NC(=O)CCCN(C)C)ccc2O[C@@H]1CN(C)Cc1ccc(Cl)c(Cl)c1,x,4,x,x,x
O=C(Nc1nc2c(s1)CN(Cc1ccccc1)CC2)C1CCC1,12,20,100*,5,7
CCS(=O)(=O)N1Cc2ccccc2CC1C(=O)Nc1nccs1 (stereo unspecified),11,44*,29,-2,26
Cc1noc(C)c1NC(=O)N[C@@H]1C=C[C@H](CC(=O)Nc2ccccc2)O[C@@H]1CO,x,2,x,x,x
Cc1ccc(C(=O)c2c(C)oc3c2C(=O)C(=O)c2ccccc2-3)cc1,14,x,-26,16,x
CNC[C@H]1Oc2ccc(NC(=O)Nc3c(C)noc3C)cc2C(=O)N([C@H](C)CO)C[C@@H]1C,x,-4,x,x,x
CN(C)CC(=O)N[C@@H]1CC[C@H](CCn2cc(CN(C)C)nn2)O[C@@H]1CO,x,-5,x,x,x
C[C@H](CO)N1C[C@H](C)[C@H](CN(C)C(=O)Nc2ccccc2)Oc2ccc(NS(=O)(=O)c3ccc(F)cc3)cc2C1=O,x,-1,x,x,x
CC(=O)c1c(C)nc(Nc2nc3ccccc3s2)nc1C,33,x,x,18,38*
CCCC(=O)Nc1ccc2c(c1)C(=O)N(C)C[C@H](OC)[C@H](C)CN(Cc1ccccc1)[C@H](C)CO2,x,-13,x,x,x
O=C1c2ccccc2C(=O)N1OCCOCCOCCBr,2,-15,-1,-2,x
Cc1cc(C(=O)NC2CCCCCCC2)ccc1[N+](=O)[O-],16,66*,x,-7,48*
CNC[C@H]1Oc2ccc(NC(=O)c3ccncc3)cc2C(=O)N([C@@H](C)CO)C[C@@H]1C,x,6,x,x,x
NC(=O)C1CC(=O)N(c2ccc(OCC(=O)Nc3ccccc3F)cc2)C1 (stereo unspecified),x,29,68,x,34*
CC(C)(C)n1ncc2c(=O)n(CC(=O)c3ccccc3)cnc21,24,19,96*,17,x
CO[C@H]1CN(C)C(=O)c2cc(NC(=O)c3ccc4c(c3)OCO4)ccc2OC[C@H](C)N(CC2CC2)C[C@@H]1C,x,1,x,x,x
NNC(=O)C(Cc1ccc(O)cc1)N1Cc2ccccc2C1=O (stereo unspecified),11,-7,-5,1,-2
C[C@H](CO)N1C[C@H](C)[C@H](CN(C)S(=O)(=O)c2ccc(F)cc2)Oc2ccc(NC(=O)Nc3ccc(F)cc3)cc2C1=O,x,2,x,x,x
COc1ccc(-c2nc(NC(=O)c3ccco3)sc2C)cc1,x,65*,x,x,16
COc1ccc(-c2cc3cc(F)ccc3cn2)cc1,x,5,67,x,43*
Cc1ccc(Cn2nnc(C(=O)Nc3cc(C)ccc3C)c2N)cc1,104*,7,x,61,x
Cc1nnc(SCc2cccc3ccccc23)s1,22,64*,76,8,11
Cc1cnc(NC(=O)c2nn(C)cc2[N+](=O)[O-])s1,150*,x,-73,139,-2
SMILES,HSF-1 act,esBAF inh,MITF TRPM1 HTS,HSF1 inhib,Wnt bcat act
CN(C)c1ccc(NC(=O)c2ccc(Cn3cc([N+](=O)[O-])cn3)cc2)cc1,29,57*,44,6,-1
O=C(CSc1nnc(-c2cccnc2)o1)Nc1ccccc1F,9,5,52,14,40*
COc1ccc(-c2oc3ccccc3c2C(=O)OCc2ccc(O)cc2)cc1,-25,45*,2,-16,-2
O=S(=O)(N[C@H]1CC[C@H](CCn2cc(-c3ccccc3F)nn2)O[C@H]1CO)c1ccc(F)cc1,x,0,x,x,x
OC12CCCCC1C(c1ccc3c(c1)OCO3)N(Cc1cccc(F)c1)CC2 (stereo unspecified),30,2,-1,2,0
CO[C@H]1CN(C)C(=O)c2cc(NC(=O)NC3CCCCC3)ccc2OC[C@@H](C)N(CC2CC2)C[C@@H]1C,x,6,x,x,x
CC(C)C1C(C#N)=C(N)Oc2n[nH]c(-c3ccccc3)c21 (stereo unspecified),13,-7,x,-1,1
Cc1nc(CN(C)C(=O)c2cc(COc3c(F)cccc3F)on2)cs1,2,-2,17,0,0
O=C(C[C@@H]1C=C[C@H](NC(=O)Nc2ccc(C(F)(F)F)cc2)[C@H](CO)O1)NCCN1CCCC1,x,-1,x,x,x
CCN(C(=O)CSc1nc2cc(C(=O)OC)ccc2c(=O)n1Cc1ccco1)c1cccc(C)c1,143*,x,-9,101,x
Cc1c(Cl)ccc2sc(NC(=O)c3ccco3)nc12,31,64*,x,26,u
CC(=O)NC1C(OCc2ccccc2)OC(CO)C(OC(C)=O)C1OC(C)=O (stereo unspecified),6,x,-5,-4,36*
O=C(Nc1cccc(O)c1)c1cc(-c2ccco2)on1,-3,73*,75,13,x
Clc1ccc(OCc2noc(-c3ccsc3)n2)c(Cl)c1,48,64*,x,26,65*
Cc1ccc(C(=O)O)cc1NC(=S)NC(=O)c1ccc(-c2ccccc2)cc1,41,62*,18,0,11
CC(C)C#Cc1ccc2c(c1)O[C@@H](CN(C)C(=O)c1cccnc1)[C@H](C)CN([C@@H](C)CO)S2(=O)=O,x,5,x,x,x
[O-][n+]1ccccc1/C=C/c1ccccc1,2,x,8,5,0
CN1[C@@H]2Cn3c(ccc(-c4ccc(F)cc4)c3=O)[C@H]1[C@@H](C(=O)NC1CCC1)[C@@H]2CO,x,-2,x,x,x
Cc1ccc(S(=O)(=O)N(CC(=O)N2CCc3ccccc3C2)c2ccc(Cl)c(Cl)c2)cc1,-91,x,-16,-88*,x
O=C1c2ccccc2S(=O)(=O)N1CC1CC(c2ccccc2Cl)=NO1 (stereo unspecified),-5,14,94*,-1,93*
O=C1C2CC=CCC2C(=O)N1Cc1ccccc1 (stereo unspecified),-6,1,3,-2,-4
COc1ccc(C(=O)Nc2ccc3c(c2)C(=O)N(C)[C@@H]2CC[C@@H](CC(=O)NCC4CC4)O[C@@H]2CO3)cc1,x,4,x,x,x
c1ccc(Nc2nnc(SCc3cccc4ccccc34)s2)cc1,25,18,7,13,-1
CC1Sc2ccc(C(=O)Nc3ccccc3OC(F)F)cc2NC1=O (stereo unspecified),15,x,62,16,35*
CCOC(=O)CN1C(=O)N[C@@H](c2cccs2)C(C(=O)OC)=C1C,1,-7,17,8,0
COc1ccc(CNC(=O)c2ccc3c(c2)NC(=O)C(C)S3)cc1 (stereo unspecified),2,25,5,2,6
c1ccc(OCc2cc(-c3ccccc3)no2)cc1,61*,x,71,20,u
O=C(Cn1nnc2ccccc21)c1ccc([N+](=O)[O-])cc1,17,x,8,14,2
COc1ccccc1CNC(=O)N1CCN(c2ccccc2)CC1,-5,2,2,-4,-3
